Test results: PubChem BioAssay AID463173 (ICCB-Longwood Screening Facility, Harvard Medical School, 2010)
In all, about 52,000 compounds went through this assay and about 4,300 (8.3%) were called active. This excerpt belongs to a sample that is enriched for actives. Unmarked numbers belong to inactive results. Cut-off read from the data, not from the text of the source: active = survival mostly below about 52% (no sharp cut-off); inactive = mostly above about 56%.

tested on: DeltatarO mutant; assay: S. aureus survival, RN4220 and DeltatarO strains – OD600, teichoic acid synthesis inhibitors, primary screen (AID 463173); conditions: S. aureus RN4220 wild type/DeltatarO growth, OD600, 18 h, active compounds read low, screened at 18.75 µg/mL (by protocol)

Row | SMILES | survival
1 | CC(=O)c1cccc(Nc2ccc3cc(S(=O)(=O)N4CCCC4)ccc3n2)c1 | 101%
2 | O=S(=O)(NCc1csc(-c2ccccc2)n1)c1ccccc1 | 70%
3 | CCCCNC(=O)C1CCC(Cn2c(=O)c3sccc3n(Cc3ccccc3)c2=O)CC1 (stereo not drawn) | 71%
4 | Cc1ccc(CNS(=O)(=O)c2ccc3[nH]c4c(c3c2)CCCC4)cc1 | 84%
5 | CCOC(=O)c1oc2c(c1C)-c1nn(Cc3ccc(Cl)cc3)cc1CC2 | 16% (active)
6 | CCc1ccc2oc(C(=O)N(Cc3ccc(N(C)C)cc3)Cc3ccco3)c(C)c2c1 | 71%
7 | O=C(Nc1cccc(-c2nc3ccccc3o2)c1)c1cc([N+](=O)[O-])ccc1N1CCOCC1 | 42% (active)
8 | Cc1cccc(OCCSc2nc3ccccc3n2CC(=O)N2CCOCC2)c1C | 50%
9 | CC1CCC(N2CC(=O)N(C3CCCCC3)C(c3ccc(F)cc3)C2=O)CC1 (stereo not drawn) | 82%
10 | Cc1nn(-c2ccccc2)c2sc(C(=O)NN=C3CCCC3)cc12 | 109%
11 | CCC(=O)N1CCc2cc(Br)cc(S(=O)(=O)CCC(=O)NCCc3ccccc3)c21 | 91%
12 | O=C1Nc2ccccc2Oc2cc(Oc3ccccc3)ccc21 | 33% (active)
13 | CC(C)CCNC(=O)[C@@H](c1ccccc1)N1Cc2ccccc2C1=O | 12% (active)
14 | CCOC(=O)c1cc2c(=O)n3ccccc3nc2n(CC(C)C)c1=NC(=O)COc1ccc(Cl)cc1 | 136%
15 | COc1cccc(CNC(=O)CSc2nc3ccccc3nc2Cc2ccccc2)c1 | 69%
16 | CCCN1C(=O)c2[nH]nc(-c3ccccc3O)c2C1c1ccc(OCc2ccccc2)c(OCC)c1 (stereo not drawn) | 40% (active)
17 | CC(C)NS(=O)(=O)c1ccc2nc(NC(=O)c3cncc(Br)c3)sc2c1 | 87%
18 | CC(CNC(=O)CCn1c(=O)c2cccn2c2ccc(F)cc21)c1ccccc1 (stereo not drawn) | 34% (active)
19 | Cc1ccc(-c2nc3cc(Cl)ccc3o2)cc1NC(=O)c1cc([N+](=O)[O-])ccc1N1CCOCC1 | 57%
20 | Oc1c(C(c2ccc(F)cc2)N2CCN(Cc3ccccc3)CC2)sc2nc(-c3ccco3)nn12 (stereo not drawn) | 73%
21 | CCOC(=O)c1c(NC(=O)c2ccc(S(=O)(=O)N(CC)CC)cc2)sc2c1CCCCC2 | 72%
22 | Cc1cc(N2CCCCC2)nc2ccc(NC(=O)/C=C/c3ccc(OC(C)C)cc3)cc12 | 50%
23 | CCOc1ccccc1-c1nc(-c2ccc(-c3ccccc3)nc2OCC)no1 | 4% (active)
24 | Cc1cc(C)c(NC(=O)CN2C(=O)CCSc3ccc(S(=O)(=O)N4CCCC4)cc32)c(C)c1 | 84%
25 | CCOc1ccc(/C=C/c2nc(C#N)c(NC3CCCCC3)o2)cc1 | 65%

Row | SMILES | survival
26 | Cc1ccc(NC(=O)CSc2nc(-c3ccco3)nc3cc(=O)[nH]n23)cc1C | 135%
27 | O=C(CCCn1c(=O)[nH]c2ccc(Br)cc2c1=O)N1CCN(c2cccc(Cl)c2)CC1 | 48% (active)
28 | Cc1cccc(Nc2cc(C)nc3nc(-c4ccccc4)nn23)c1 | 95%
29 | CCOc1ccc(-n2c(SCC(=O)NC3CCCC3)nnc2-c2ccoc2C)cc1 | 92%
30 | CCOC(=O)COc1ccc(CC)cc1C(=O)c1ccn2nc(-c3ccc(Cl)cc3)cc2n1 | 74%
31 | Cc1ccc(-c2nc3ccc(Cl)cn3c2Nc2ccccc2C)s1 | 107%
32 | Cc1cc(Cl)c2cccc(Br)c2n1 | 110%
33 | Cc1ccc(Cl)cc1N1CCN(C(=O)CCC(=O)Nc2ccc3nc(N4CCC(C)CC4)cc(C)c3c2)CC1 | 52%
34 | Cc1cccc(CSc2ncc(Cl)c(C(=O)Nc3nnc(C)s3)n2)c1 | 73%
35 | CCOc1ccc(NC(=O)CN(c2ccccc2OCC)S(=O)(=O)c2ccccc2)cc1 | 48%
36 | O=C(Nc1ccc(C(F)(F)F)cc1)c1cc(S(=O)(=O)N2CCCc3ccccc32)ccc1F | 101%
37 | CCCOc1ccc(C2c3c(oc4ccccc4c3=O)C(=O)N2c2nc(C)c(C(=O)OCC)s2)cc1 (stereo not drawn) | 60%
38 | CCOC(=O)c1c(-c2ccc(OC)cc2)oc2ccc(OCc3ccc(F)cc3F)cc12 | 38% (active)
39 | COc1cc(OC)c(NC(=O)N2CCSc3ccccc32)cc1Cl | 74%
40 | O=C(Nc1cccc(Cl)c1Cl)c1cc(S(=O)(=O)N2CCCCC2)ccc1F | 72%
41 | Cn1c(SCc2ccc(F)cc2)nc2ccc(C(=O)NCc3cccc(Cl)c3)cc21 | 56% (active)
42 | Cc1ccc(C)c(N2CCN(C(=O)CN3C(=O)COc4ccc(S(=O)(=O)N5CCCC5)cc43)CC2)c1 | 85%
43 | CC(C)Cc1nn2c(=O)cc(COC(=O)c3ccccc3NC(=O)C3CCCCC3)nc2s1 | 81%
44 | O=C1CN(C(=O)Nc2ccccc2Cl)C(c2ccccc2)c2c(sc3c2CCCC3)N1 (stereo not drawn) | 73%
45 | COc1ccccc1CNC(=O)C(C)n1c(=O)cc(C(F)(F)F)c2c(C)nn(C)c21 (stereo not drawn) | 94%
46 | CCOC(=O)c1ccc(N2C(=O)c3n[nH]c(-c4cccs4)c3C2c2cccc(OC)c2)cc1 (stereo not drawn) | 97%
47 | CCSc1nnc2c(n1)OC(c1cc(OC)c(OC)c(OC)c1)Nc1ccccc1-2 (stereo not drawn) | 61%
48 | O=C(CCn1c(=O)c2cccn2c2cccnc21)NCc1ccccc1F | 100%
49 | CN(c1ccccc1)S(=O)(=O)c1nnc(NC(=O)C2CCCCC2)s1 | 65%
50 | COC(=O)CC(=O)CSc1nc(C)cc(C(F)(F)F)c1C#N | 83%

Row | SMILES | survival
51 | COc1ccc(Cn2ccn(Cc3cccc(Cl)c3)c(=O)c2=O)cc1 | 112%
52 | CCCn1c(=NC(=O)c2c(-c3c(F)cccc3Cl)noc2C)c(C(=O)OCC)cc2c(=O)n3ccccc3nc21 | 164%
53 | O=C(CSc1nc2ccsc2c(=O)n1-c1ccc(Br)cc1)NCc1ccccc1 | 73%
54 | CCOc1ccc(NC(=O)Cn2c(=O)n(Cc3ccc(C(=O)NCc4ccc(C)cc4)cc3)c(=O)c3ccccc32)cc1 | 75%
55 | COc1ccc(CCN2C(=O)c3[nH]nc(-c4ccccc4O)c3C2c2ccccc2)cc1 (stereo not drawn) | 22% (active)
56 | Cc1c(Cl)cccc1-n1ncc(C(=O)N2CCOCC2)c1C1CCN(C(=O)OC(C)(C)C)CC1 | 103%
57 | CCc1ccc(OCC2c3cc(OC)c(OC)cc3CCN2C(=O)Cc2ccc(OC)c(OC)c2)cc1 (stereo not drawn) | 76%
58 | CCOc1ccc(CN2CCc3nc(Nc4ccc5c(c4)OCCO5)ncc3C2)cc1 | 89%
59 | CCOC(=O)c1ccc(NC(=O)CC2C(=O)N(c3ccc(F)cc3)C(=O)N2Cc2ccc3c(c2)OCO3)cc1 (stereo not drawn) | 116%
60 | CCn1c(C(=O)NCc2cccc(Br)c2)cc2oc3ccccc3c21 | 50%
61 | CCOC(=O)COc1ccccc1C1C(C(=O)OC)=C(C)NC2=C1C(=O)c1ccccc12 (stereo not drawn) | 39% (active)
62 | Cc1ccc(-c2nc(CS(=O)(=O)CC(=O)NCc3ccccc3Cl)c(C)o2)cc1 | 56%
63 | COc1cccc(C(=O)N2c3nc(-c4ccco4)nn3C3(CCCCC3)[C@@H]3CCCC[C@@H]32)c1 | 95%
64 | CN1CCN(C2=NC(=O)/C(=C\C=C/c3ccccc3)S2)CC1 | 79%
65 | CC(C(=O)Nc1cc(C(F)(F)F)ccc1Cl)n1nnc2sc3c(c2c1=O)CCCC3 (stereo not drawn) | 53% (active)
66 | Cc1ccc(-n2ncc3c(N(CCO)Cc4ccccc4)ncnc32)cc1 | 8% (active)
67 | CC(C)c1ccc2c(c1)-c1ccccc1S(=O)(=O)N2CC(=O)N1CCCCC1 | 85%
68 | CCn1cc(S(=O)(=O)c2cc(C)cc(C)c2)c(=O)c2cc(F)c(N3CCCC3)cc21 | 109%
69 | Cc1ccc2c(=O)cc(C(=O)Nc3ccc(S(=O)(=O)N4CCCCC4)cc3)oc2c1C | 90%
70 | Cc1noc(-c2ccc(N3CCCCC3C)c([N+](=O)[O-])c2)n1 (stereo not drawn) | 108%
71 | O=C(O)Cn1ccc(=O)[nH]c1=O | 96%
72 | CCOc1ccc(C2C=C(c3cccc(OC)c3)Nc3nnnn32)cc1 (stereo not drawn) | 45% (active)
73 | COc1ccc(NC(=O)CSc2nc(-c3ccco3)cc(C(F)(F)F)n2)cc1 | 86%
74 | Cc1ccccc1Cn1nnc2c(=O)[nH]c(C3CCN(C(=O)c4ccc(F)cc4)CC3)nc21 | 52% (active)
75 | CC1CCN(S(=O)(=O)c2ccc3c(ccc(=O)n3CC(=O)NCc3ccccc3)c2)CC1 | 49%

Row | SMILES | survival
76 | Cc1ccc(C)c(S(=O)(=O)Nc2ccc3c(c2)CCCN3C(=O)c2cccs2)c1 | 47% (active)
77 | O=[N+]([O-])c1cc(-c2nc(-c3ccccc3)no2)ccc1N1CCN(c2ccccc2)CC1 | 77%
78 | Cc1sc(-n2cccc2)c(C(C)NC(=O)Nc2ccccc2Cl)c1C (stereo not drawn) | 61%
79 | CCN(CCCNC(=O)CSc1cc(=O)n(C)c2cc(Cl)ccc12)c1cccc(C)c1 | 90%
80 | Cc1ccc2[nH]c3c(=O)n(CC(=O)N(CCN(C)C)Cc4ccccc4)ncc3c2c1 | 97%
81 | CCCNc1ccc(-c2nc(-c3ccccn3)no2)cc1[N+](=O)[O-] | 111%
82 | CCOc1ccccc1CNC(=O)Cn1c(=O)c2cccn2c2ccc(F)cc21 | 68%
83 | CCc1ccc(CNC(=O)CSc2cc(=O)n(C)c3ccc(Cl)cc23)cc1 | 31% (active)
84 | CCOC(=O)c1c(C)[nH]c(CCC(=O)NCc2ccc(N(C)C)cc2)c1C | 83%
85 | CCn1c(=O)c2cc(C(=O)NCCc3ccc(Cl)cc3)sc2c2ccccc21 | 76%
86 | COc1cccc(Nc2nc(-c3ccccc3)c3cc(C)ccc3n2)c1 | 12% (active)
87 | COc1ccc(/C=C/c2nc(C#N)c(N3CCN(c4ccccc4)CC3)o2)cc1OC | 88%
88 | COc1ccc(CNCc2c(C(=O)O)c(C)n(Cc3ccccc3C)c2C)cc1OC | 91%
89 | Cc1cccc(N2CCN(C(=O)c3cc4c(=O)n(C)c5ccccc5c4s3)CC2)c1C | 47% (active)
90 | O=C(OCC(=O)N1CCc2ccccc21)c1ccccc1 | 92%
91 | O=C(CSc1ccc(-c2cccs2)nn1)Nc1ccccc1 | 76%
92 | COc1ccc(CNC(=O)CCCn2c(=O)c3cccn3c3ccc(F)cc32)cc1OC | 53%
93 | Cc1cc2nc(-c3ccc(OCc4ccccc4)cc3)cc(C(F)(F)F)n2n1 | 79%
94 | CCOc1ccc(S(=O)(=O)N(CC(=O)NCCc2ccc(OC)c(OC)c2)c2ccccc2)cc1 | 49%
95 | CCC(=O)C1C(=O)CC(C)(C)CC1=O | 103%
96 | COc1ccc2nc(NS(=O)(=O)Cc3ccccc3)sc2c1 | 75%
97 | CCc1ccc(CNC(=O)c2ccc(CS(=O)(=O)Cc3ccccc3C)o2)cc1 | 79%
98 | O=C(CCC1N=C2c3ccccc3N=C(SCc3ccc(Cl)cc3)N2C1=O)NCc1cccs1 (stereo not drawn) | 47% (active)
